# From publication PMC4552634, “A New Set of Chemical Starting Points with Plasmodium falciparum Transmission-Blocking Potential for Antimalarial Drug Discovery” (PLoS ONE, 2015)
# Like-named read-outs stand apart in the source and are kept apart here. Screen size: about 13,000 compounds; about 3,200 (25%) showed an effect of 50% or more. The list shows a part of the results.
# Test system: P. falciparum stage V gametocytes
# Parameters: BacTiter-Glo ATP luminescence viability of purified stage V gametocytes in 384-well plates, per cent inhibition versus DMSO
# Conditions: 48 h, 5 µM, inhibitor
SMILES,% Inhibition [%],% Inhibition (% Inhibition) [%]
COc1ccccc1N1CCN(Cc2c(O)ccc3cc(Br)ccc23)CC1 [TCMDC-123565],17.32,
Clc1ccc(-c2ncc(-c3ccncc3)[nH]2)cc1Cl [TCMDC-135775],-31.04,
O=C1OC(c2ccccc2)(c2ccccn2)CN1C1CCN(Cc2cccn2-c2ccc(Cl)cc2)CC1 (stereo not drawn) [TCMDC-134418],32.68,
COCCNCc1ccc(-c2ccc(CN(C(=O)Nc3ccccc3)C3CCN(Cc4ccccc4)CC3)cc2)cc1 [TCMDC-140600],51.26,
CC(=O)OC[C@H]1O[C@@H](C#Cc2ccccc2)[C@H](OC(C)=O)[C@@H](OC(C)=O)[C@@H]1OC(C)=O [TCMDC-131801],35.52,
CS(=O)(=O)CCOCc1ccc(-c2ccc3ncnc(Nc4ccc(OCc5cccc(F)c5)c(Cl)c4)c3c2)o1 [TCMDC-138529],-28.77,
Cc1ccc(-c2nnc3c4ccccc4c(C)nn23)cc1S(=O)(=O)N1CCN(CCO)CC1 [TCMDC-124482],63.32,
OC1(c2ccc(Cl)c(C(F)(F)F)c2)CCN(CCOC2c3ccccc3CSc3ccc(Cl)cc32)CC1 (stereo not drawn) [TCMDC-124001],11.98,
CC(C)C[C@H](NC(=O)[C@H](Cc1ccccc1)NC(=O)CCN1C(=O)COc2ccc(C(=O)O)cc21)C(=O)NC(CC1CCCCC1)C(O)CC(=O)NCCCn1ccnc1 (stereo partly drawn) [TCMDC-131640],6.577,
COc1cc2ccccc2c(OC)c1CNCCCCCCNCc1c(OC)cc2ccccc2c1OC [TCMDC-137843],116.8,
CCN(CC(C)O)C(=O)c1ccc(-c2cccc(-c3nc4cccc(C)c4[nH]3)c2)cc1 (stereo not drawn) [TCMDC-132502],84.23,
CC(NC(=O)NC1CCC(CCN2CCCc3ccccc32)CC1)c1cccc2ccccc12 (stereo not drawn) [TCMDC-136176],92.78,
C#CCOc1ccc(N2C(N)=NC(N)=NC2(C)C)cc1 [TCMDC-137471],11.38,
O=C(NCCCCN1CCC(c2ccc3c(c2OC(=O)c2ccc(NC(=O)c4ccc(Cl)cc4)cc2)CCCC3)CC1)c1ccc(NC(=O)c2ccc(Cl)cc2)cc1 [TCMDC-138644],102.3,
COc1ccc2ncc(F)c(CCN3CC(O)C(CNCc4nc5c(cc4Cl)OCC(=O)N5)C3)c2n1 (stereo not drawn) [TCMDC-136031],,24.96
CC(=O)Nc1ncc(C(=O)Nc2cccc(-c3cccc(-c4nc5ccccc5[nH]4)c3)c2)s1 [TCMDC-136911],11.96,
O=C(Nc1nc(-c2cc(F)ccc2F)cs1)c1cncc(Br)c1 [TCMDC-123613],-58.06,
Cc1ccc(O)cc1Nc1ccnc2cc(-c3csc(CNCCN4CCOCC4)n3)ccc12 [TCMDC-138457],16.99,
O=C(c1cccc(-c2cccc(-c3nc4cc(C(F)(F)F)ccc4[nH]3)c2)c1)N1CCCCC1CN1CCC(O)C1 (stereo not drawn) [TCMDC-132346],-18.68,
Cc1nc(-c2cccc(NC(C)C(=O)Nc3cc(C(F)(F)F)ccc3N3CCOCC3)c2)cs1 (stereo not drawn) [TCMDC-125304],-35,
CN(C)Cc1c(O)ccc2[nH]c(-c3ccc(F)cc3F)nc12 [TCMDC-136534],71.11,
COc1ccc2nc3cc(Cl)ccc3c(NCCCCN3CCNCC3)c2c1 [TCMDC-137578],99.69,
COc1cc(OC)cc(C(=O)Nc2cccc(-c3cn4ccc(C)cc4n3)c2)c1 [TCMDC-124622],4,

SMILES,% Inhibition [%],% Inhibition (% Inhibition) [%]
CN1CCC(C(=O)Nc2ccc(-c3cccc(-c4nc5ccc(C(F)(F)F)cc5[nH]4)c3)cc2)CC1 [TCMDC-132188],-24.87,
O=S(=O)(Nc1cccc(CCN2CCC(N3CCCCC3)CC2)c1)c1ccc(Oc2ccccc2)nc1 [TCMDC-134073],14.52,
CCc1c(C)nc(-n2nc(C)cc2NC(=O)C2c3ccccc3Oc3ccccc32)[nH]c1=O [TCMDC-124932],-24.15,
COc1ccccc1-c1csc(C(=O)NC2CCCCN(Cc3ccc(C(C)(C)C)cc3)C2)c1 (stereo not drawn) [TCMDC-134516],70.05,
COc1ccc(-c2cccc(NC(=O)c3cccs3)c2)cc1CN1CCCN(C)CC1 [TCMDC-132600],87.2,
N#Cc1ccc(CN2CCCN(c3ccc(NC(=O)c4ccc(F)cc4)cc3)CC2)cc1 [TCMDC-134984],-24.83,
Cc1c(N)ccc2[nH]c(-c3ccc(N)cc3)nc12 [TCMDC-124242],91.56,
CCOc1cc(C(=O)NCC2CCN(CC3CCCCC3)CC2)ccc1-c1nc2ccc(Cl)cc2[nH]1 [TCMDC-140914],-32.49,
Cc1[nH]c(C)c(-c2ccc(Oc3ccc(F)cc3)cc2)c(=O)c1Br [TCMDC-137402],76.64,
Cc1ccc(O)cc1Nc1ccnc2cc(-c3cccc(CNCCS(C)(=O)=O)c3)ccc12 [TCMDC-138472],-16.38,
COc1ccc(NC(=O)/C=C/c2ccc(Oc3ccccc3Cl)c([N+](=O)[O-])c2)cc1OCCN(C(C)C)C(C)C [TCMDC-140388],-71.01,
Cc1cc(N)c2cc(NC(=O)c3cc(C(F)(F)F)cc(C(F)(F)F)c3)ccc2n1 [TCMDC-139377],129.8,
CCCN1CCC(c2c[nH]c3ccc(NC(=O)Nc4cccc(Cl)c4Cl)cc23)CC1 [TCMDC-139182],-83.82,
CC(C)C[C@H](NC(=O)c1cc2ccccc2s1)C(=O)N[C@H]1CCN(Cc2ccc(I)c(OCCN3CCCC3)c2)C1 [TCMDC-140287],56,
COc1cc(Nc2nccc(-c3c(-c4cccc(NC(=O)c5c(F)cccc5F)c4)nn4ccccc34)n2)cc(OC)c1OC [TCMDC-135668],-53.25,
O=C(/C=C/c1cccc(Br)c1)NCCCCCN1CCC(c2c[nH]c3ccccc23)CC1 [TCMDC-139233],3.439,
CCCCOC(=O)NCCCC[C@H](NC(=O)OC(C)(C)C)C(=O)N[C@H](C(=O)OC(c1ccccc1)c1ccccc1)[C@H]1O[C@@H](n2ccc(=O)[nH]c2=O)[C@@H]2OC(C)(C)O[C@@H]21 [TCMDC-131947],9.174,
CCCCCOc1c(CCC)cc(Cc2cnc(N)nc2N)cc1CCC [TCMDC-137287],-6.135,
CNC(=O)C1Cc2c([nH]c3c(C)cccc23)C2(N1)C(=O)Nc1ccc(OC(F)(F)F)cc12 (stereo not drawn) [TCMDC-140663],46.7,
O=c1cc(NCCCNCc2[nH]c3cc(Cl)cc(Cl)c3c2Cn2cccn2)[nH]c2ccccc12 [TCMDC-140152],-2.677,
NCC1CCCN1Cc1cccc(-c2ccc(-c3nc4cc(C(F)(F)F)ccc4[nH]3)s2)c1.O=C(O)C(F)(F)F (stereo not drawn) [TCMDC-132992],36.35,
Nc1nc(N)c2c(ccc3c2ccn3CCCCO)n1 [TCMDC-137959],31.47,
Cc1cc(NC(=O)c2cccs2)ccc1OC1CCN(Cc2ccccc2)CC1 [TCMDC-133988],37.37,

SMILES,% Inhibition [%],% Inhibition (% Inhibition) [%]
CCN(CC)CCN(Cc1ccc(-c2ccc(C(F)(F)F)cc2)cc1)C(=O)CN1C(CCc2cccc(F)c2F)=NS(=O)(=O)c2ccccc21 [TCMDC-141806],67.96,
FC(F)(F)c1ccc(NC(=S)N2CCC(CN3CCC(c4c[nH]c5ccccc45)CC3)CC2)cc1 [TCMDC-140191],5.954,
Nc1ncnc2cc(-c3cccc(NC(=O)Nc4ccccc4)c3)sc12 [TCMDC-135255],-37.99,
COc1c(CNCCCCCCNCc2cc(Cl)c3ccccc3c2OC)cc(Cl)c2ccccc12 [TCMDC-137958],32.17,
O=C(NCc1ccc(Cl)cc1)c1ccc(CN2CCCN(CC3CCCCC3)CC2)cc1 [TCMDC-136441],-2.203,
Cc1cnc2ccc(NS(=O)(=O)c3ccc4c(Cl)cccc4c3)cc2c1N1CCNCC1 [TCMDC-139558],37.46,
NC1=NC2(CCCCC2)N(OCCCCCCN2C(=O)c3ccccc3C2=O)C(N)=N1 [TCMDC-140537],2.277,
Cc1ccc2nc(C)cc(NN=CC=Cc3ccccc3)c2c1 [TCMDC-123974],-10.18,
Cc1ccc(CN2CCCN(Cc3cccc(NC(=O)c4ccc(Cl)c(Cl)c4)c3)CC2)cc1 [TCMDC-141835],80.74,
COc1cccc2cc(C(=O)N[C@@H](CC(C)C)C(=O)N[C@H](C=NN3CC(=O)NC3=O)CC(C)C)oc12 [TCMDC-136063],6.388,
Fc1ccc2nc(-c3ccc(-c4ccc(CNCCN5CCNCC5)cc4)cc3)[nH]c2c1 [TCMDC-132866],95.81,
FC(F)(F)c1ccc2[nH]c(-c3ccc(-c4cccc(CN5CCC(CCN6CCCCC6)CC5)c4)cc3)nc2c1 [TCMDC-133941],100.4,
CN1CCC(c2ccc(NC(=O)c3ccc(-c4cccc(C(F)(F)F)c4)o3)cc2)CC1 [TCMDC-134195],6.508,
O=C(Nc1ccc(N2CCCN(Cc3cccc(F)c3)CC2)cc1)c1cccs1 [TCMDC-135012],-8.127,
CCCCCCNC(=O)C1Cc2c([nH]c3ccc(C)cc23)C2(CCN(Cc3ccccc3)CC2)N1 (stereo not drawn) [TCMDC-141091],29.77,
COc1cccc(C2CCN(CCN3CCC(NC(=O)c4ccc(-c5ccc(C(F)(F)F)cc5)cc4)CC3)CC2)c1 [TCMDC-138819],18.98,
O=C(Nc1ccc(-c2ccc(-c3nc4ccc(C(F)(F)F)cc4[nH]3)cc2)cc1)Nc1ccc(F)c(F)c1F [TCMDC-133223],-19.68,
CC(=O)c1cccc(Nc2nc3c(C#N)c(OCc4cc(Cl)cc(Cl)c4)ccc3[nH]2)c1 [TCMDC-133766],-0.7844,
O=C(C=Cc1ccc(Cl)c(Cl)c1)NCCCCCN1CCC(CCCNS(=O)(=O)c2ccc(Br)cc2)CC1 [TCMDC-139590],106.1,
O=C(/C=C/c1c(Cl)cccc1Cl)NC1CCC(CN2C3CCC2CC(c2c[nH]c4ccccc24)C3)CC1 (stereo not drawn) [TCMDC-140103],74.61,
Cc1cc(=O)c(-c2ccc(Oc3ccc(Cl)cc3Cl)cc2)c(C)[nH]1 [TCMDC-137267],10.5,
Cc1c(C)c2c(c(C)c1O)CC[C@@](C)(C(=O)N1CCC(CN3CCC(c4c[nH]c5ccccc45)CC3)CC1)O2 [TCMDC-139899],79.54,
CC1CCCCN1S(=O)(=O)c1ccc(NC(=O)c2cc(-c3ccccc3O)n[nH]2)cc1 (stereo not drawn) [TCMDC-125855],-44.79,
